Screening data: PubChem BioAssay, The Scripps Research Institute Molecular Screening Center
Only some compounds are listed: those with a hit (about 3.5% of all), similar ones and a draw of the others.
GPR151 ag: activates the human receptor GPR151 | 650,000 compounds, 1% hits | activation, % at 11.2 µM | PathHunter beta-arrestin GPR151 cells, luminescence | AID 1508602; in the data active = activation above about 4.9%;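 also: 0% = median of compound wells and 100% = cells with positive control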
MITF inh: human MITF inhibition, primary screen. O75030. AlphaScreen MITF homodimerization, bead proximity signal. inhibition, % at 2.6 µM. 650,000 compounds, 0.91% hits; in the data active = inhibition above about 50%;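 also: 0% = vehicle wells with protein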
Target sequence (O75030 whole entry, looked up): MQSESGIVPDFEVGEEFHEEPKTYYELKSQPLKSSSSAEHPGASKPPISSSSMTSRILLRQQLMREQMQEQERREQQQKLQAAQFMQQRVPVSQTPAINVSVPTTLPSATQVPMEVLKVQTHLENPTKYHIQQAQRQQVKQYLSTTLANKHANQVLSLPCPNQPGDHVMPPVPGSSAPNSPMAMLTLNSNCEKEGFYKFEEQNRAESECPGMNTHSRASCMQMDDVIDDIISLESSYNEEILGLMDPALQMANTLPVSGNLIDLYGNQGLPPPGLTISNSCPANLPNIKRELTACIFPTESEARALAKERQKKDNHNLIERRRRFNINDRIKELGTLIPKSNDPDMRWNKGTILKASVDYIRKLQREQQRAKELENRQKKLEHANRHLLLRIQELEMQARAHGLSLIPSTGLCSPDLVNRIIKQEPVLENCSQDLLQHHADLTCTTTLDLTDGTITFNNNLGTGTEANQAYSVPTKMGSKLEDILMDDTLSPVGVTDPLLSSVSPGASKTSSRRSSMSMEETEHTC
TEAD-YAP block: TEAD-YAP interaction inhibition | inhibition, % at 9.12 µM | HEK-TIYL cells, TEAD-Gal4/YAP UAS-luciferase luminescence | AID 1259422 | 640,000 compounds, 1.4% hits; in the data active = inhibition above about 32%;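 also: 0% = median of test compound wells and 100% = reference inhibitor wells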
FBW7 act: human FBW7 E3 ligase activation, primary screen; AlphaScreen FBW7–phospho-cyclin E peptide binding, activator screen; normalized activity (activation), % at 26.1 µM; 650,000 compounds, 0.13% hits; Q969H0; in the data active = normalized activity above about 1.9%;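 also: purified mutant Fbw7 with reduced substrate affinity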
Starred values were filed as active, the others as inactive.

Results for COc1cccc(C2=NC(C(C)C)NC(c3cc(Br)ccc3O)C2)c1 (stereo not given) ?
GPR151 ag: 0; MITF inh: -11; TEAD-YAP block: 35*; FBW7 act: 0

What do the screens show for `CC(Sc1nnc(-c2ccc3c(c2)OCO3)o1)C(N)=O` (stereo not given)?
GPR151 ag: -7; MITF inh: 4; TEAD-YAP block: 37*; FBW7 act: 0

What do the screens show for `O=S(=O)(NC1c2cccc3cccc(c23)C1N1CCN(C(=S)Nc2ccccc2)CC1)c1ccc(Cl)cc1` (stereo not given)?
GPR151 ag: 0; MITF inh: 4; TEAD-YAP block: -8; FBW7 act: 2.4*

How did CC(C)n1cnc2c(Nc3ccc4c(c3)OCO4)nc(Nc3ccc(-n4ccnc4)cc3)nc21 do in these assays?
GPR151 ag: -1; MITF inh: 6; TEAD-YAP block: 39*; FBW7 act: 0

Results for CCCC(=O)NC(c1ccccc1)c1cc([N+](=O)[O-])c2cccnc2c1O (stereo not given) ?
GPR151 ag: 1; MITF inh: 76*; TEAD-YAP block: 2; FBW7 act: -1

What do the screens show for `O=C(N/N=C\c1ccccc1[N+](=O)[O-])c1n[nH]c2c1CCCC2`?
GPR151 ag: -8; MITF inh: 23; TEAD-YAP block: 54*; FBW7 act: 0

How did CC(=O)c1c(C)[nH]c(C(=O)Nc2ccc(C)cn2)c1C do in these assays?
GPR151 ag: -1; MITF inh: 1; TEAD-YAP block: 53*; FBW7 act: 0

Results for Nc1nc(NCCOc2ccccc2)cc(Nc2ccccc2)n1 ?
GPR151 ag: 1; MITF inh: 2; TEAD-YAP block: -13; FBW7 act: 0

How did O=C(CN1CCOCC1)N1N=C(c2c(-c3ccccc3)c3cc(Cl)ccc3[nH]c2=O)CC1c1ccccc1 (stereo not given) do in these assays?
GPR151 ag: -2; MITF inh: 7; TEAD-YAP block: 1; FBW7 act: 0

Results for CCNS(=O)(=O)c1ccc(CCC(=O)NCc2ccco2)cc1 ?
GPR151 ag: 1; MITF inh: 7; TEAD-YAP block: 4; FBW7 act: 1

How did CCCNc1nc(Nc2ccccn2)nc2c1ncn2-c1ccccc1 do in these assays?
GPR151 ag: -1; MITF inh: 6; TEAD-YAP block: 22; FBW7 act: 0

Results for Cc1ccc(-c2c(NC3CCCC3)c(=O)c2=O)cc1C ?
GPR151 ag: 1; MITF inh: 12; TEAD-YAP block: 32*; FBW7 act: 0

What do the screens show for `c1ccc(-n2cnc3c(NCc4nc5ccccc5[nH]4)nc(Nc4ccncn4)nc32)cc1`?
GPR151 ag: -1; MITF inh: 8; TEAD-YAP block: 35*; FBW7 act: 0

How did C=CCn1c(COc2ccccc2C)n[nH]c1=S do in these assays?
GPR151 ag: -1; MITF inh: 8; TEAD-YAP block: 9; FBW7 act: 1

What do the screens show for `Cn1ccc2cc(Nc3nccc(-c4cncc(N5CCOCC5)c4)n3)ccc21`?
GPR151 ag: -1; MITF inh: 21; TEAD-YAP block: 81*; FBW7 act: -1

How did O=c1cc2ncc(-c3[nH]ncc3[N+](=O)[O-])cn2[nH]1 do in these assays?
GPR151 ag: 0; MITF inh: 5; TEAD-YAP block: 4; FBW7 act: 0

Results for Cc1c2cnc3nn(-c4ccccc4)c(=O)c-3cc2c(C)n1-c1ccccc1 ?
GPR151 ag: 1; MITF inh: -5; TEAD-YAP block: 85*; FBW7 act: 0

How did Fc1cc(-c2ccnc(Nc3ccc(-c4ncn[nH]4)cc3)n2)cc(N2CCOCC2)c1 do in these assays?
GPR151 ag: 2; MITF inh: 1; TEAD-YAP block: 74*; FBW7 act: 0

How did CCOC(=O)c1ccccc1NC(=O)c1sc2ncn(CC(=O)Nc3ccc(C(C)C)cc3)c(=O)c2c1C do in these assays?
GPR151 ag: 0; MITF inh: 2; TEAD-YAP block: 3; FBW7 act: 0

How did Fc1ccc2nc(Nc3nnc(-c4cccs4)o3)sc2c1 do in these assays?
GPR151 ag: 2; MITF inh: 11; TEAD-YAP block: 2; FBW7 act: 0

What do the screens show for `COc1ccc(N2CC(NC(=O)NC(c3ccccc3)c3ccccc3)CC2=O)cc1OC` (stereo not given)?
GPR151 ag: 3; MITF inh: 12; TEAD-YAP block: 11; FBW7 act: 1

What do the screens show for `O=C(CN(c1ccc(Cl)cc1Cl)S(=O)(=O)c1ccccc1)N1CCOCC1`?
GPR151 ag: 3; MITF inh: 8; TEAD-YAP block: 2; FBW7 act: 0

What do the screens show for `O=C(NCCCCCCNC(=O)Nc1cccnc1)Nc1cccnc1`?
GPR151 ag: 0; MITF inh: -5; TEAD-YAP block: 57*; FBW7 act: 0

Results for COc1ccc2c(Cn3cnc4cc([N+](=O)[O-])ccc4c3=O)cc(=O)oc2c1 ?
GPR151 ag: 0; MITF inh: 0; TEAD-YAP block: 64*; FBW7 act: 0

How did CCN(Cc1ccccc1)S(=O)(=O)c1cc(C(=O)Nc2ccc(F)c(F)c2)ccc1F do in these assays?
GPR151 ag: 1; MITF inh: 11; TEAD-YAP block: 59*; FBW7 act: 0

Results for O=C(Nc1ccccc1Cc1ccccc1)C1CC(=O)N(Cc2ccccc2)C1 (stereo not given) ?
GPR151 ag: 0; MITF inh: 1; TEAD-YAP block: 3; FBW7 act: 0

Results for CCCOc1ccc(-c2cn3ccccc3n2)cc1 ?
GPR151 ag: -8; MITF inh: 0; TEAD-YAP block: 79*; FBW7 act: 0

Results for Cc1cc(C)nc(/N=C(\N)Nc2cc(Cl)ccc2C)n1 ?
GPR151 ag: -2; MITF inh: 7; TEAD-YAP block: 5; FBW7 act: 0

How did O=C(CCC1CCCC1)OCC(=O)N1CCOCC1 do in these assays?
GPR151 ag: 0; MITF inh: -6; TEAD-YAP block: 4; FBW7 act: 0

What do the screens show for `O=C1OCC2=C1C(c1ccccc1Br)c1cc3c(cc1N2)OCO3` (stereo not given)?
GPR151 ag: 0; MITF inh: 7; TEAD-YAP block: 40*; FBW7 act: 0

Results for Cn1c(/C=C/c2cccc(Oc3ccccc3)c2)c([N+](=O)[O-])c(=O)n(C)c1=O ?
GPR151 ag: 1; MITF inh: 5; TEAD-YAP block: 45*; FBW7 act: 0

Results for Cc1ccc(NC2=NCC(=O)N2C2CCCC2)cc1 ?
GPR151 ag: -6; MITF inh: 0; TEAD-YAP block: 56*; FBW7 act: 0

How did CC(C)c1ccc(NC(=O)C(c2ccccc2)N(CCO)Cc2ccccc2)cc1 (stereo not given) do in these assays?
GPR151 ag: -2; MITF inh: 3; TEAD-YAP block: 1; FBW7 act: 1

Results for COc1ccccc1NC(=O)c1ccccc1NC(=O)c1cc(OC)c(OC)c(OC)c1 ?
GPR151 ag: 1; MITF inh: 4; TEAD-YAP block: 55*; FBW7 act: 0

How did CN1CCN(C(=O)CN(C)S(=O)(=O)c2ccc(Cl)cc2)CC1 do in these assays?
GPR151 ag: -1; MITF inh: 4; TEAD-YAP block: 4; FBW7 act: 0

Results for COC(=O)C1(CO)NC(c2ccc(C)cc2)C2C(=O)N(C)C(=O)C21 (stereo not given) ?
GPR151 ag: 0; MITF inh: -11; TEAD-YAP block: 8; FBW7 act: 0

Results for NC(=S)/N=C1\CCN(c2cccc(C(F)(F)F)c2)N1 ?
GPR151 ag: -1; MITF inh: -4; TEAD-YAP block: 35*; FBW7 act: 0

How did CCN(CC)c1ccc2cc(S(=O)(=O)c3ccc(F)cc3)c(=O)oc2c1 do in these assays?
GPR151 ag: -1; MITF inh: -32; TEAD-YAP block: -17; FBW7 act: 2.1*
